Screening data from PubChem.
Rows were chosen to be rich in hits. Some 2.2% of all compounds tested hit in one or more screens of this group.
PI4K2A block = qHTS for small molecular inhibitors of PI4K2A. Phosphatidylinositol 4-kinase type 2-alpha (Homo sapiens), Q9BTU6. purified PI4K2A, ADP-Glo luminescence, 1 h; active compounds read low. activity change, negative = inhibition, % at 76.9 µM. 0.13% of 420,000 active; in the data active = activity change below about -50%; inconclusive = mostly about -30% to -49%;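 note: -100% = wells without enzyme as full effect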
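ADP-Glo luminescence measured ADP generated by PI4K2A enzyme (4 ug/mL before mixing) with 1.2 mM PI substrate (pre-mix) and 300 microM ATP (pre-mix). Tris pH7.5 buffer with MgCl2, Triton X-100; 1 h reaction at ambient temperature.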
GALK inhibitor = qHTS Assay for Inhibitors of Human Galactokinase (GALK) | Purified GALK, Kinase-Glo residual ATP luminescence | 0.007% of 270,000 active | P51570 | Potency, µM (doses to about 57.5 µM), for the others: at the highest dose activity change, negative = inhibition, hits mostly inhibitors | AID 1868, 2009; note: potency is the fitted concentration of half-maximal effect; % is set by controls: 0 for no effect and ±100 for the full control effect
Target sequence (P51570 whole entry, looked up): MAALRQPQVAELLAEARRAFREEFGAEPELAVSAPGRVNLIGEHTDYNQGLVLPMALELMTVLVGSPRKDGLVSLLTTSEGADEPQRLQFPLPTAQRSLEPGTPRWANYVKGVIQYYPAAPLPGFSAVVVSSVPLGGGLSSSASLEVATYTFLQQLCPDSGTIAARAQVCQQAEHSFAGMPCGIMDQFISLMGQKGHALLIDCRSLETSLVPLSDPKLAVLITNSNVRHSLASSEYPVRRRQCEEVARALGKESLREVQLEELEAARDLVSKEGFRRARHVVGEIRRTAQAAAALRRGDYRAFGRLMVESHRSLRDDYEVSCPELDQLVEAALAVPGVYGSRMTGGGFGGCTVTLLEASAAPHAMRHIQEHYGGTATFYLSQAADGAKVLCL
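Human GALK (5 nM) with 35 uM ATP and 100 uM galactose in 20 mM HEPES pH 8.0, 5 mM MgCl2, 60 mM NaCl, 1 mM DTT, 0.01% BSA. After 1 h at room temperature, leftover ATP was read by Kinase-Glo Plus luminescence.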
miR-21 reporter = qHTS Assay for Modulators of miRNAs and/orActivators of miR-21. HeLa miR-21 FLuc reporter, luciferase, 48 h. Potency, µM (top dose mostly 38.3 µM), for inactives: at the highest dose activity change, positive = activation, hits mostly activators. 340,000 tested, under 10 active. AID 2288, 2010;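 note: % of control where 0% means no effect; miR-21 action dims this reporter so a rising signal means less miR-21 action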
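HeLa cells stably expressing CMV-driven firefly luciferase with a downstream miR-21 binding sequence, endogenously expressing miR-21, were treated with titrations (up to about 40uM final) for 48 hours at 37 degree Celsius. Luciferase luminescence was read after lysis.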
Nrf2 ARE act = qHTS of Nrf2 Activators; AREc32 ARE-luciferase reporter (MCF7-derived line), luminescence, 24 h; Potency, µM (highest dose often 46.1 µM), without a hit: top-dose activation, most hits filed as activators; 0.31% of 410,000 active; AID 624171, 2012; note: potency is the fitted concentration of half-maximal effect; % of control where 0% means no effect; nearly all actives have a fitted effect of over 65% in size
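Luciferase luminescence (Steady-Glo, 30 min at room temperature) served as the read-out of ARE activation in AREc32 cells treated with compounds for 24 hr at 37 deg C.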
A549 tox = Nrf2 qHTS screen for inhibitors: counterscreen for cytotoxicity; A549 ARE-Fluc cells, CellTiter-Fluor viability, 18-24 h; Potency, µM (highest dose often 46 µM), inactives show at the top dose activity change, negative = cytotoxicity, most hits filed as inhibitors; 0.16% of 390,000 active; AID 504648, 2011; note: potency is the fitted concentration of half-maximal effect; % is set by controls: 0 for no effect and ±100 for the full control effect
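Cytotoxicity counterscreen: CellTiter-Fluor fluorescence was measured in A549 ARE_Fluc cells after 18-24 h of compound exposure in a concentration series. The subsequent BugLite luminescent read reports ARE-luciferase activity.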
Nrf2 inh = Nrf2 qHTS screen for inhibitors; A549 ARE-Fluc reporter, luciferase luminescence, 18-24 h; Potency, µM (titrated, usually from 46 µM), inactives show at the highest dose activity change, negative = inhibition, hits mostly inhibitors; 2.1% of 360,000 active; note: potency is the fitted concentration of half-maximal effect; % is set by controls: 0 for no effect and ±100 for the full control effect; nearly all actives have a fitted effect of over 60% in size
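A549 ARE_Fluc cells (5000/well, 5% FBS OPTI-MEM) pre-incubated 2 h, then treated with compounds 18-24 h at 37C/5% CO2 in concentration-response. CellTiter-Fluor viability read first; BugLite luciferase luminescence after 15 min at room temperature gives Nrf2 activity.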
Starred values were filed as active, the others as inactive; ? = inconclusive; nt = not tested or not shown. Unless noted, calls come from the whole dose curve; as a rule, active = well fitted curve in the direction sought with a large enough effect; inconclusive = small, poorly fitted or top-dose-only effect, or another doubt; inactive = no such curve, though single readings can be large; an effect the other way counts as inactive or inconclusive.

SMILES	PI4K2A block	GALK inhibitor	miR-21 reporter	Nrf2 ARE act	A549 tox	Nrf2 inh
COc1cc(Cl)c(NC(=O)CN(C)S(=O)(=O)c2ccc3[nH]c4c(c3c2)CCCC4)c(OC)c1	-0.2	nt	22.5%	6.5%	-0.9%	23.1µM*
N#Cc1c(Cl)nsc1NC(=O)c1ccccc1	-7.2	-6.6%	19.5%	2.8%	?	2.59µM*
CCN(CC)c1ccc(/C=N/NC(=O)c2cccc(S(=O)(=O)Nc3ccccc3OC)c2)cc1	-0.2	-0.3%	3.7%	-0.1%	-0.2%	-20.4%
O=C(NC1CCCCC1)C(c1cccnc1)N(C(=O)CCl)c1cccc(Cl)c1 (stereo not drawn)	19.0	-3.5%	24.7%	12.6µM*	-18.7%	?
O=C(CCCN1C(=O)/C(=C/c2cccc(Br)c2)SC1=S)Nc1cccnc1	18.8	-1.4%	-1.3%	?	?	?
O=C1C2C3C=CC(C3)C2C(=O)N1CCCCCCN1C(=O)C2C3C=CC(C3)C2C1=O (stereo not drawn)	-2.6	0.1%	-59.2%	-0.6%	0.6%	14.6µM*
O=C(CCNc1cc(Cl)cc(Cl)c1)c1cccs1	2.2	5.1%	-9.2%	6.31µM*	6.5%	8.9%
CC(C)(C)NS(=O)(=O)c1ccc(NC(=O)C(Sc2ccccc2)c2ccccc2)cc1 (stereo not drawn)	1.2	-0.9%	22.8%	-0.3%	?	9.2µM*
CCn1nc(C)c(C(=O)Nc2cc(Oc3cc(C)cc(C)c3)cc([N+](=O)[O-])c2)c1C	6.0	0.1%	18.4%	2.3%	?	20.6µM*
C=CC[C@@H](CC(=O)N(CCO)Cc1ccccc1)C(=O)N[C@H](COC(=O)[C@@H](CC=C)Cc1ccc(F)cc1)Cc1ccccc1	-1.0	nt	nt	-1.9%	-28.8%	?
C=CCC[C@@H](Cc1ccc(F)cc1)C(=O)OC[C@@H](NC(=O)[C@@H](CC=C)CC(=O)N(CCO)Cc1ccccc1)c1ccccc1	-6.4	nt	nt	-3.5%	?	23.1µM*
O=[N+]([O-])c1ccc2nc(COCc3nc4ccccc4[nH]3)[nH]c2c1	-5.2	nt	nt	nt	nt	nt
CCOC(=O)c1nn(-c2ccc(OC)cc2)c(=O)c2c(NC(=O)Cc3ccccc3)scc12	nt	nt	nt	nt	1.7%	7.6%
Cc1cc(Br)c(S(=O)(=O)NCc2ccncc2)cc1C	-2.8	-3.5%	9.7%	-0.1%	-19.1%	3.66µM*
Cn1nc(C(F)(F)F)c(C(=O)Nc2ccc(F)cc2F)c1Sc1cccc(C(F)(F)F)c1	4.3	-4.0%	-1.2%	-0.2%	15.2%	-12.2%
O=S(=O)(c1cccs1)N1CCN(C/C=C/c2ccccc2)CC1	-1.8	2.7%	2.8%	2.3%	11.0%	nt
COc1ccc(-n2c(CCc3ccccc3)nnc2SCC(=O)c2ccc(Cl)cc2)cc1	6.4	0.3%	-2.0%	0.0%	?	?
CCCCNC(=O)C1(C(=O)c2ccc(OC)cc2)CC(c2ccccc2C(F)(F)F)=NO1 (stereo not drawn)	-2.6	nt	nt	nt	nt	nt
CC(C)Oc1ccccc1C1CC(=O)Nc2cc3c(cc21)OCO3 (stereo not drawn)	-1.2	-1.7%	?	-0.6%	?	7.31µM*
Cc1ccc(CNC(=O)CSCc2nc(-c3ccc(Cl)cc3)oc2C)cc1	-0.9	nt	-3.6%	-0.5%	-7.9%	20.6µM*
CCOc1cc(CNCc2cc(OC)cc(OC)c2)ccc1OC	1.3	-2.6%	15.6%	0.8%	-7.9%	8.2µM*
CC(C)(C)OC(=O)N[C@@H](Cc1ccccc1)c1nnc(S(=O)(=O)Cc2ccccc2)o1	nt	-0.1%	?	nt	nt	nt
OC[C@H]1O[C@@H](OCCc2ccc(O)cc2)[C@H](O)[C@@H](O)[C@H]1O	-0.7	nt	nt	nt	nt	nt
N#Cc1ccc(NC(=O)COC(=O)C2Cc3ccccc3CN2C(=O)c2ccccc2)cc1 (stereo not drawn)	-1.1	-0.1%	-0.4%	-0.7%	?	7.31µM*
CN(C)/C=C1/C(=O)N(c2ccc([N+](=O)[O-])cc2)N=C1c1ccccc1	nt	0.7%	-58.5%	nt	nt	nt
SMILES	PI4K2A block	GALK inhibitor	miR-21 reporter	Nrf2 ARE act	A549 tox	Nrf2 inh
CCOc1ccc(OCC)c(NC(=O)CSc2nc3c(c(=O)n(C)c(=O)n3C)n2C)c1	nt	-1.3%	-3.8%	nt	nt	nt
Cc1ccc(-n2nc3c(=O)n(C(C)C(=O)NCc4ccccc4Cl)nc(C)c3c2C)cc1 (stereo not drawn)	-0.7	-6.6%	24.4%	0.4%	-16.5%	14.6µM*
CCc1c(C)nc2nc(-c3ccccc3)nn2c1NCc1ccc(C)cc1	-1.8	nt	-2.3%	-2.3%	-10.6%	18.4µM*
O=C(/C=C/c1c(F)cccc1Cl)Nc1ccc(S(=O)(=O)Nc2ncccn2)cc1	2.5	-4.3%	-5.7%	11.6%	4.2%	6.5%
O=[N+]([O-])c1ccc(N/N=C/c2cn(-c3ccccc3)nc2-c2ccccc2)cc1	-5.4	-4.9%	-18.5%	2.1%	?	-15.4%
CC(C)CCNC(=O)c1cc2cc(S(=O)(=O)N3CCCCC3)ccc2n1C	1.6	nt	-1.5%	-0.5%	-4.9%	nt
CNC(=O)C1CCC(Cn2c(=O)c3sccc3n(CC(=O)Nc3ccc(C)cc3C)c2=O)CC1 (stereo not drawn)	3.3	nt	-4.0%	0.7%	2.9%	?
CCOc1ccc(C(=O)N2CCC(c3nc(-c4ccc(S(=O)(=O)N5CCCC5)cc4)no3)CC2)cc1	-2.8	nt	?	0.4%	-12.0%	13µM*
COc1ccc(-c2cc(-c3nnc(SCC(=O)Nc4nccs4)n3N)[nH]n2)cc1	2.1	nt	nt	nt	nt	nt
CC1CCC(C(C)C)C(OC(=O)Cn2c(-c3ccc(Br)cc3)[n+](C)c3ccccc32)C1 (stereo not drawn)	-3.3	3.0%	?	-3.1%	?	20.6µM*
CCOCCCn1c(C)nc2c(c1=O)c1nc3ccccc3nc1n2CCC1=CCCCC1	3.5	0.5%	-4.8%	-0.3%	?	13µM*
COc1cc(C=C2Cc3ccccc3C2=O)cc(OC)c1OC	-2.9	nt	nt	7.08µM*	nt	nt
Cc1ccc(C)c(N2CCN(Cc3nnnn3C3CCCCC3)CC2)c1	0.8	-0.4%	1.3%	0.0%	12.8%	nt
O=C(Nc1cccc2cccnc12)c1ccc(F)cc1	-1.8	nt	-32.4%	12.6µM*	1.2%	?
Cc1cc(C)cc(OCC(=O)Nc2ccc(-c3nc4ccccc4o3)cc2)c1	1.3	nt	-11.6%	-0.4%	-7.8%	?
COc1ccccc1NS(=O)(=O)c1ccc(C(=O)N2CCN(c3ccccc3)CC2)cc1	-2.1	nt	nt	-0.4%	0.8%	-23.4%
Oc1ccccc1C1NN=C(c2ccccc2)S1 (stereo not drawn)	-13.7	2.5%	-43.9%	7.08µM*	25.1%	?
